# DPM-DC inhibit = S. pneumoniae DPM-DC inhibition; actives 0.49% (n = 65,000); purified DPM-DC, PK/LDH coupled NADH fluorescence; calls only at 10 µM;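 active means the 320 compounds with the highest percent inhibition in the single-dose primary screen, excluding strongly autofluorescent ones, cut at about 32% in these data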;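 further: kinetic rate of NADH fluorescence loss reporting ADP formed by the decarboxylase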
# NADH enzymes = blocks coupling enzymes of NAD/NADH assays | AID 774 | coupled PK/LDH NADH assays, four targets | actives 0.02% (n = 65,000) | IC50, µM (top dose mostly 10 µM), inactives show at the top dose inhibition;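 active means single-dose screening hits from any of four coupled enzyme assays that gave an IC50 when retested across doses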;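 further: the DPM-DC format reads NADH fluorescence rather than 340 nm absorbance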
# Autofluor 339 = intrinsic fluorescence of library compounds, ex339/em460 – biochemical, MLSMR library, data from DPM-DC assay, artefact control, profiling panel. compound autofluorescence, ex339/em460 nm, NADH buffer; hits give high values; 1 = no-compound wells, NADH background. fluorescence fold increase at 10 µM. actives 5.5% (n = 65,000). AID 709;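 active means at 10 µM, mean starting fluorescence two-fold or more over control wells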;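 further: signal is the first read of a kinetic run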
# Abs 340nm = compound absorbs light at 340 nm; 65,000 tested, under 10 active; fold change at 10 µM; compound absorbance at 340 nm, fold over control;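 active means at 10 µM dose, initial 340 nm absorbance at least 2 fold that of control wells; inactive means change under 2 fold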;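 further: initial absorbance extrapolated from kinetic A340 decline of NADH oxidation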
# PMK inhibit = blocks S. pneumoniae phosphomevalonate kinase; purified PMK, PK/LDH-coupled NADH absorbance 340 nm; inhibition, % at 10 µM; actives 0.49% (n = 65,000); AID 539;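 active means top-ranked compounds by inhibition in the single 10 µM screen, taking a fixed number of the strongest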;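 further: 0% = full reaction with DMSO carrier and 100% = background rate without enzyme reaction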
# Spn MK inh = blocks S. pneumoniae mevalonate kinase | purified MK, PK/LDH-coupled NADH absorbance 340 nm | inhibition, % at 10 µM | actives 0.48% (n = 65,000) | AID 555;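 active means ranked among the strongest by inhibition in the single 10 µM screen, a fixed top-ranked set picked for dose follow-up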
# Starred values were filed as active, the others as inactive; i = inactive; . = no result shown; + = active, no number; [ ] = dose if it differs, or a comment. In the library only some 6.5% were active in any assay of this set; here they are far more common.
SMILES,DPM-DC inhibit,NADH enzymes,Autofluor 339,Abs 340nm,PMK inhibit,Spn MK inh
CC1=C(C(=O)OCC(C)C)C(c2cc3c(cc2Br)OCO3)NC(=O)N1C (configuration not stated),i,3%,1,0.99,12,9
COC(=O)c1c(NC(=O)CN2CCCC(C)C2)c2c(C)cccc2n1C (configuration not stated),i,8%,1.2,1.1,11,14
COc1ccc(-c2cc3nc(C)cc(C)n3n2)c(OC)c1,i,13%,3.2*,1.1,16,0
O=C(Nc1cc(Cl)ccc1O)c1cc2n(n1)C(C(F)(F)F)CC(c1ccc3c(c1)OCO3)N2 (configuration not stated),i,5%,1.2,1.1,9,7
CCC1CCCCN1C(=O)N[C@@H](Cc1ccccc1)C(=O)O (some centres not stated),i,12%,1.1,1,7,15
COc1ccc(CCNc2oc(-c3ccco3)nc2C#N)cc1,i,6%,2.4*,1,13,8
CCN(CC)S(=O)(=O)c1ccc2[nH]c(=O)[nH]c2c1,i,0%,1.1,1,0,0
Cn1c(C(=O)N2CCc3ccccc3C2)cc2c(=O)n3ccccc3nc21,.,7%,5*,1.1,13,0
O=C1Nc2ccc(S(=O)(=O)NCc3ccco3)c3cccc1c23,.,1%,2.2*,1.1,0,1
Clc1ccc(-c2nc3nc4ccccc4nc3n2Cc2ccco2)cc1,i,0%,1.9,1.1,0,1
Nc1c(C(=O)Nc2ccc(Cl)cc2)oc2ccccc12,.,11%,2.1*,1.1,16,6
O=C(c1cc2c(=O)oc3ccccc3c2s1)N1CCOCC1,i,10%,0.96,1.1,17,8
CC(=O)Nc1ccc2nc(-c3cccnc3)[nH]c2c1,i,4%,1.3,1.1,0,8
Fc1cccc(-c2cc3nc4c(c(N5CCN(c6cnccn6)CC5)n3n2)CCCC4)c1,.,5%,2.4*,0.99,12,10
Cc1occc1C(=O)Nc1cc(C(F)(F)F)ccc1Cl,i,3%,1,1,1,6
CCN1CCCC1CNC(=O)Cn1cnc2sc(C)c(S(=O)(=O)N3CCC(C)CC3)c2c1=O (configuration not stated),i,9%,1.1,1.1,16,12
CCCCNC(=O)CN(C1CCCCC1)S(C)(=O)=O,i,3%,1.1,0.99,5,6
Cc1nnc(Sc2nc3c(c(=O)[nH]c(=O)n3C)n2Cc2ccccc2Cl)s1,i,4%,1.1,1.1,8,4
CC(C)COC(=O)n1ccc(C(=O)N2CCCCC2)n1,i,11%,1,0.99,25*,4
CCn1c(SCc2nc(-c3ccc(OC)c(OC)c3)no2)nnc1-c1cccs1,i,3%,1.1,1,3,4
CN1CC=C2C(C#N)=C(N)C(C#N)(C#N)[C@H](c3cccc(Cl)c3)C2C1 (some centres not stated),i,4%,1.4,1,0,6
COc1cccc(N2CC(O)=C(c3nc4ccccc4c(=O)[nH]3)C2=N)c1,.,12%,2.1*,1.1,21,3
CC(Nc1nc(N2CCN(S(C)(=O)=O)CC2)nc2ccccc12)c1ccccc1 (configuration not stated),.,8%,2.1*,1.1,2,13
CCOc1ccc(-c2nc(C#N)c(N3CCN(Cc4ccccc4)CC3)o2)cc1,i,6%,1.8,1.1,7,9
COc1cccc2[nH]c3c(=O)n(CCN(C)C)cnc3c12,.,15%,3.8*,1,16,13
SMILES,DPM-DC inhibit,NADH enzymes,Autofluor 339,Abs 340nm,PMK inhibit,Spn MK inh
COC(=O)c1ccccc1S(=O)(=O)Nc1ccc(OC)nc1,i,5%,1.1,0.97,11,4
Cc1nc(CN2CCN(C(=O)c3ccc(Br)cc3)CC2)cs1,i,6%,1.1,1,5,3
O=C(Nc1ccc(-c2nc3cccnc3s2)cc1)c1ccc(Br)o1,.,6%,2.2*,1.1,9,3
Cc1cc(C(F)F)n2nc(C(=O)Nc3cccc(C(F)(F)F)c3)nc2n1,i,4%,1.1,1,7,4
O=C(NCCCN1CCOCC1)c1cc(-c2cccs2)on1,i,8%,1.1,0.99,6,18
O=C(CSC1=NCCS1)Nc1ccnc2ccccc12,i,4%,1.1,1,5,7
CCN(CC)CCNC(=O)c1cc2c(-c3ccc(Cl)cc3)nn(C)c2s1,.,5%,2.1*,1.1,2,7
CCOC(=O)CCc1c(C)c2ccc(OCC(=O)N(CC)CC)c(C)c2oc1=O,.,5%,3.8*,1.1,6,4
Cc1nn2c(N3CCN(c4ccccn4)CC3)cc(C(C)C)nc2c1-c1ccccc1,i,9%,3.1*,1,4,5
COc1ccc2c(c1)OC1(C)CC2C(C(=O)c2ccccc2OC)C(=O)N1 (configuration not stated),i,13%,0.97,1,28*,2
CC1(C)CC2CC(C)(CN2C(=O)COC(=O)c2ccc(Cl)cc2N)C1 (configuration not stated),.,9%,4.2*,1,9,9
c1coc(-c2nnc3sc(-c4cccs4)nn23)c1,i,4%,1.1,1.1,6,6
O=C1c2ccccc2NC2CCCCC12 (configuration not stated),i,2%,1.1,1.1,0,7
CCCc1ccc2c(N)c(C#N)sc2n1,.,7%,2.1*,1.1,8,5
CCc1nc(SCC(=O)N2CCC(C)CC2)c2c(=O)n(C)c(=O)n(C)c2n1,i,1%,1.1,1,0,4
COc1ccc(Cn2c(SCC(=O)NCc3ccco3)nc3ccsc3c2=O)cc1,i,3%,1.1,1,4,6
O=S(=O)(c1ccccc1)N1CCN(c2ncnc3sc(-c4ccccc4)cc23)CC1,.,2%,5.2*,1.1,2,1
O=c1c2c3nc4ccccc4nc3n(/N=C/c3ccco3)c2ncn1CCC1=CCCCC1,i,2%,1.4,1.1,5,0
CC1CCN(CCCNC(=O)c2coc3nc4ccccc4nc23)CC1,.,3%,3.4*,1,10,7
Cc1ccc(C(c2nnnn2CC2CCCO2)N2CCN(c3cccc(C)c3C)CC2)cc1 (configuration not stated),i,4%,1.1,0.98,13,0
O=c1c[n+]([O-])c2ccccc2n1OCc1ccccn1,i,1%,1.2,1,0,0
Cc1nc2ccc(C(=O)O)cc2c2c1CC(C)S2 (configuration not stated),.,2%,3*,1,3,9
CCc1ccc(CN(C)CCc2ccccn2)cc1,i,7%,1,1,0,52*
Cc1ccc2nc(-c3ccc(NC(=O)CN4CCN(C(=O)c5ccco5)CC4)cc3)sc2c1,.,3%,2.2*,1.1,0,5
